A short description of test [1]: liver-stage malaria parasite growth inhibition, primary screen, cell-based, HepG2, luciferase luminescence, HepG2 viability (AID 624349; in the data active = parasite load remaining mostly below about 12%, no sharp cut-off; inactive = mostly above about 10%;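 also: 100% = mean of DMSO negative control wells on the same plate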). The following applies: P. berghei liver stage in HepG2, luciferase luminescence, concentration not given here; parasite load remaining: stronger effect = lower value; viability: measured here: HepG2 viability without parasites.
Test [2] can be described thus: Cy5 fluorescence interference with SSB-bound oligo, artefact control for HCV NS3 helicase inhibitor project, biochemical, NIH Clinical Collection, E. coli SSB (AID 743268; call rule not given here).
The subject of test [3] is Hepatitis C virus NS3 helicase. The test is described as follows: HCV NS3 helicase inhibitors, primary screen, biochemical, fluorescence polarization, NIH Clinical Collection (AID 743270; call rule not given here). The following applies: NS3 helicase binding to Cy5-dT15 DNA, stronger effect = higher value, concentration not given here.
Test [4] concerns the target Single-stranded DNA-binding protein (Escherichia coli (strain K12)) (UniProt P0AGE0). The test is described as follows: E. coli SSB displacement from DNA, counter-screen for HCV NS3 helicase inhibitor project, biochemical, fluorescence polarization, NIH Clinical Collection (AID 743271; in the data active = inhibition above about 28%). The following applies: stronger effect = higher value, concentration not given here. In general terms: The purpose of a counterscreen is to sort out artefacts and off-target activity.

The nature of test [5]: fluorescence interference in NS3h assay format, artefact control for HCV NS3 helicase inhibitor project, biochemical, NIH Clinical Collection (AID 743272; call rule not given here;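 also: HCV NS3 helicase with a Cy5 labelled single stranded DNA probe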). The following applies: fluorescence interference counterscreen, stronger effect = lower value.
Test [6] can be described thus: differential killing of epithelial or mesenchymal cells, primary screen, imaging, PC-3E GFP, TEM4-18 mCherry, co-culture (AID 1345086;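 active = compounds killing one labelled cell type while sparing the other, by normalised counts and ratio limits, not self-fluorescent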;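 also: cells exposed to compound for 72 h before imaging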;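 as to red/green cell ratio (normalised): normalised mesenchymal count divided by normalised epithelial count so high means epithelial killing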). The following applies: imaging cell counts, at 1 µM.
Test [7] is described as follows: sensitizers of A549 cells to miR-34 induction, primary screen, imaging, A549 dox-inducible miR-34, nuclei and caspase counts (AID 1347080;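 active = compounds whose cell count with miR-34 switched on is under 0.7 times the count with it off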). The following applies: A549 miR-34 inducible, Hoechst nuclei count, 48 h.
Test [8] can be described thus: viability rescue of complex I mutant cybrids, primary screen, cell-based, galactose medium, ATP luminescence (AID 1645843;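 active = z-score of at least 1.8 in each of two replicates, scored against plate mean and spread of sample wells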;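 also: positive z means more ATP and so rescue of galactose-driven cybrid death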). The following applies: complex I mutant cybrid cells, 72 h, stronger effect = higher value.
Test [9] concerns F380Y. The test is described as follows: modulators of BK channel variants, profiling panel, selectivity assay, cell-based, U2OS BacMam, thallium flux, beta subunits (AID 1259406).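 Also: initial slope of Thallos dye fluorescence rise after thallium is added; log ratio against the mean of 0.3% DMSO vehicle wells on the same plate.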 The following applies: at 30 µM.
Test [10] relates to F380Y/beta1. The description is as above. The conditions noted are these: at 30 µM.
The subject of test [11] is F380Y/beta2Delta. The description is as above. The following applies: at 30 µM.
Test [12] relates to F380Y/beta4. Described as above. The following applies: at 30 µM.
The target in test [13] is Calcium-activated potassium channel subunit alpha-1 (Homo sapiens) + Leucine-rich repeat-containing protein 26 (Homo sapiens) (UniProt Q12791+Q2I0M4). The test is described as above. The conditions noted are these: F380Y/Slo1WT/gamma1, at 30 µM.
In test [14] the test system is R275C. Described as above. The conditions noted are these: at 30 µM.
For test [15], the system named is R275C/beta1. Described as above. The conditions noted are these: at 30 µM.
Test [16] deals with R275C/beta2Delta. Described as above. The conditions noted are these: at 30 µM.
Test [17] has as its system R275C/beta4. The description is as above. The following applies: at 30 µM.
In test [18] the test system is R275C/Slo1WT/beta2. Described as above. The conditions noted are these: at 30 µM.
In test [19] the test system is Neuropilin-2 / VEGF-C interaction (human). Description: inhibitors of NRP2–VEGF-C binding, biochemical, microplate binding format, z-score (AID 743281; call rule not given here). The conditions noted are these: microplate NRP2/VEGF-C binding assay; stronger effect = lower value.
Test [20] can be described thus: modulation of C. elegans fzo-1 (AID 1259413; call rule not given here;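 also: fzo-1 mutant C. elegans worms in liquid wells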). The conditions noted are these: C. elegans fzo-1 modulator screen, mean read-out; stronger effect = higher value.
[21] abbreviates: stronger effect = lower value, cell number ratio, induced over uninduced.
Setting [22] is: measured here: relative caspase fold change +Dox/-Dox.
The mark [23] stands for this setting: measured here: total cells with miR-34 induction, stronger effect = lower value.
The mark [24] stands for this setting: measured here: total cells without miR-34 induction.

“And” between values parts separate entries of the source, which are not always exact repeats. Equal values may be shown once. The source made the active and inactive calls.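 The calls were made as follows, unless noted: active = thallium flux through the channel raised or lowered by more than 3 SD from vehicle-only wells, actives on both sides; inactive = the rest.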

Sequence of Calcium-activated potassium channel subunit alpha-1 (Homo sapiens) + Leucine-rich repeat-containing protein 26 (Homo sapiens) (Q2I0M4 whole entry, looked up, one chain of several): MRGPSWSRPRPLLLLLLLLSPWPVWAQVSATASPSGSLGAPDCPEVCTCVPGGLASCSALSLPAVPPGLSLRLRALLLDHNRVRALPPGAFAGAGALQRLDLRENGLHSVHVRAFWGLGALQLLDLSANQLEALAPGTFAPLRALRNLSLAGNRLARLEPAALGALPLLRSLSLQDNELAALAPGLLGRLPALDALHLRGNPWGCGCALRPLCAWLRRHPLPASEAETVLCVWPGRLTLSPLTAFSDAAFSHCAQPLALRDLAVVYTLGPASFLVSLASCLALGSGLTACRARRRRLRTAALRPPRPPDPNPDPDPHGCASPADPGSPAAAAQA

Consider `CCCc1nc(C(C)(C)O)c(C(=O)O)n1Cc1ccc(-c2ccccc2-c2nn[nH]n2)cc1`, for which the parasite load remaining in test [1] is 103% (inactive). Moreover, the viability in test [1] came to 69%. For the same molecule, the fluorescence ratio in [2] was 1.02 (inactive); in [5], 0.93 (inactive). Also, the inhibition in test [3] is 1.19% (inactive); in test [4], -0.1% (inactive). Besides, the red/green cell ratio (normalised) in test [6] (actives lie on both sides, counts scaled to control wells, 1 = unselective) was 1.01 (inactive). The normalised cell number in test [6] (measured here: epithelial PC-3E GFP cell survival) amounted to 1.21; in test [6] (measured here: mesenchymal TEM4-18 mCherry cell survival) it was 1.22. Further, the fold change in [7] (setting [21]) was 0.897 (inactive) and 0.859 (inactive); in test [7] (setting [22]), 2.28 and 0.39. The cell count was 9480 and 8420 in test [7] (setting [23]); 10600 and 9810 in test [7] (setting [24]). Besides, the z-score in test [8] is 0.54 (inactive) and -0.09 (inactive). For the same molecule, the log fold change Tl+ flux was -0.0187 (inactive) in test [9]; 0.00703 (inactive) in test [10]; 0.0323 (inactive) in [11]; -0.0244 (inactive) in test [12]; 0.0466 (inactive) in test [13]; 0.0686 (inactive) in test [14]. The log fold change Tl+ flux in [15] is 0.00561 (inactive); in test [16], 0.0191 (inactive); in [17], -0.0131 (inactive); in test [18], -0.0157 (inactive).

With `CCC1=C[C@H]2CN(C1)Cc1c([nH]c3ccccc13)[C@@](C(=O)OC)(c1cc3c(cc1OC)N(C)[C@H]1[C@@](O)(C(=O)OC)[C@H](OC(C)=O)[C@]4(CC)C=CCN5CC[C@]31[C@@H]54)C2`, the parasite load remaining in test [1] is 32.2% (inactive). The molecule also yielded a viability in test [1] of 76.8%. In addition, the fluorescence ratio is 0.8 (active) in test [2] and 0.78 (active) in test [5]. Further, the inhibition in test [3] was -1.98% (inactive); in [4], 9.91% (inactive). Besides, the z-score in test [19] was 1.48 (inactive). The mean signal in test [20] was 244 (inactive). For the same molecule, the log fold change Tl+ flux in test [9] was 0.0913 (inactive); in test [10], 0.0236 (inactive); in [11], 0.0207 (inactive); in test [12], 0.0427 (inactive); in test [13] it was -0.0112 (inactive); in [14], -0.149 (active). For the same molecule, the log fold change Tl+ flux in test [15] was 0.0456 (inactive); in test [16], 0.0329 (inactive); in test [17], 0.0723 (inactive); in test [18], 0.104 (active).

On to `O=C1c2c(O)cc(O)cc2O[C@H](c2ccc(O)c(O)c2)[C@@H]1O`, for which the parasite load remaining in test [1] is 102% (inactive). Also, the viability in [1] turned out to be 72.9%. The fluorescence ratio in [2] and in test [5] was 1.01 (inactive) in each case. Also, the inhibition in [3] was -0.4% (inactive); in [4], -1.64% (inactive). Also, the z-score in test [19] was -0.585 (inactive). Further, in [20], the mean signal is 251 (inactive). The log fold change Tl+ flux in test [9] was -0.0094 (inactive); in test [10], 0.0164 (inactive); in [11], 0.0588 (inactive); in [12], -0.00507 (inactive); in test [13] it was -0.00714 (inactive); in [14], -0.0635 (inactive). Moreover, the log fold change Tl+ flux in test [15] was 6.5e-05 (inactive); in [16], 0.0295 (inactive); in test [17] it was -0.031 (inactive); in test [18], -0.00661 (inactive).

With `CC(=O)[C@@]1(O)CC[C@H]2[C@@H]3C[C@H](C)C4=CC(=O)CC[C@]4(C)[C@H]3CC[C@@]21C`, in test [1], the parasite load remaining was 37.7% (inactive). Also, the viability in [1] turned out to be 68%. The fluorescence ratio was 0.96 (inactive) in [2] and 0.95 (inactive) in test [5]. Further, the inhibition in [3] was -0.22% (inactive); in [4], -0.39% (inactive). The z-score in [19] is -0.215 (inactive). In test [20], the mean signal is 243 (inactive). Moreover, the log fold change Tl+ flux is 0.0243 (inactive) in [9]; 0.0476 (inactive) in [10]; 0.0349 (inactive) in test [11]; -0.018 (inactive) in test [12]; 0.00484 (inactive) in [13]; -0.0195 (inactive) in test [14]. Besides, the log fold change Tl+ flux was 0.0286 (inactive) in [15], -0.00744 (inactive) in test [16], 0.0101 (inactive) in test [17] and -0.0331 (inactive) in [18].

Turning to `c1ccc(-c2ccccn2)nc1`, the fold change in test [7] (setting [21]) was 0.97 (inactive); in test [7] (setting [22]), 1.38. For the same molecule, the cell count in test [7] (setting [23]) was found to be 9830; in test [7] (setting [24]), 10100. Besides, in test [8], the z-score was 0.54 (inactive). The log fold change Tl+ flux in [9] is -0.0156 (inactive); in test [10] it was -0.0247 (inactive); in test [11] it was 0.0286 (inactive); in test [12], 0.0375 (inactive); in test [13] it was 0.0137 (inactive); in test [14] it was 0.0175 (inactive). The log fold change Tl+ flux in [15] is -0.0449 (inactive); in test [16], 0.0381 (inactive); in [17], -0.011 (inactive); in [18], 0.000803 (inactive).

On to `CCCCCN=C(N)NN=Cc1c[nH]c2ccc(OC)cc12`, for which, in test [1], the parasite load remaining is 0.065% (inactive). The same molecule displayed a viability in test [1] of 3.78%. Moreover, the fold change in test [7] (setting [21]) is 1.42 (inactive); in test [7] (setting [22]), 1.01. The figures for the cell count in [7] (setting [23]) and in test [7] (setting [24]) were 18.5 and 13, respectively. Besides, the z-score in test [8] was -1.88 (inactive). Moreover, the log fold change Tl+ flux in test [9] is 0.707 (active); in test [10], 0.869 (active); in test [11], 0.585 (active); in test [12], 0.841 (active); in test [13] it was 0.468 (active); in test [14], 0.229 (active). The log fold change Tl+ flux in test [15] was 0.839 (active); in test [16] it was -0.0142 (inactive); in [17] it was 0.743 (active); in [18], 0.7 (active).

`CC1(C)O[C@@H]2C[C@H]3[C@@H]4C[C@H](F)C5=CC(=O)C=CC5(C)[C@@]4(F)[C@@H](O)CC3(C)C2(C(=O)CO)O1` (some centres not stated): in test [20], the mean signal was 256 (inactive).

Regarding `CC(C)CC(NC(=O)C(COC(C)(C)C)NC(=O)C(Cc1ccc(O)cc1)NC(=O)C(CO)NC(=O)C(Cc1c[nH]c2ccccc12)NC(=O)C(Cc1cnc[nH]1)NC(=O)C1CCC(=O)N1)C(=O)N[C@@H](CCCN=C(N)N)C(=O)N1CCCC1C(=O)NNC(N)=O` (some centres not stated), in [1], the parasite load remaining was 82.9% (inactive). This molecule also registered a viability in test [1] of 90.6%. In addition, the values for the fluorescence ratio in [2] and in [5] were 0.89 (inactive) and 0.87 (inactive), respectively. The results for the inhibition in test [3] and in test [4] were -0.22% (inactive) and 7.48% (inactive), respectively. In addition, the z-score in test [19] is -0.441 (inactive). The log fold change Tl+ flux in [9] is -0.0277 (inactive); in test [10], 0.02 (inactive); in [11], -0.0184 (inactive); in test [12], 0.00509 (inactive); in [13] it was -0.0112 (inactive); in [14], -0.0448 (inactive). In addition, the log fold change Tl+ flux in [15] is 0.00576 (inactive); in [16], -0.00625 (inactive); in test [17], -0.0787 (inactive); in [18] it was 0.0919 (active).

`CCC(=O)O[C@]1(C(=O)CCl)[C@@H](C)C[C@H]2[C@@H]3CCC4=CC(=O)C=CC4(C)[C@@]3(F)[C@@H](O)CC21C` (some centres not stated): in [20], the mean signal is 254 (inactive).

For the molecule `CC12C=CC(=O)C=C1CC[C@@H]1[C@@H]2[C@@H](O)CC2(C)[C@H]1CC[C@]2(O)C(=O)CO` (some centres not stated), the mean signal in [20] was 258 (inactive).

In the case of `CN[C@@H]1[C@H](O)[C@H](NC)[C@H]2OC3(O)C(=O)C[C@@H](C)O[C@H]3O[C@@H]2[C@H]1O` (some centres not stated), the mean signal in test [20] was 224 (inactive).

As to `CC(C)C[C@H](NC(=O)[C@@H](COC(C)(C)C)NC(=O)[C@H](Cc1ccc(O)cc1)NC(=O)[C@H](CO)NC(=O)[C@H](Cc1c[nH]c2ccccc12)NC(=O)[C@H](Cc1cnc[nH]1)NC(=O)[C@H]1CCC(=O)N1)C(=O)N[C@H](CCCN=C(N)N)C(=O)N1CCC[C@@H]1C(=O)NNC(N)=O`, the mean signal in [20] is 236 (inactive).

What is called viability is the share of living cells, or the viability signal relative to a control. Broadly, the inhibition is the drop in the measured response relative to a control, in per cent.

The record behind these values is PubChem BioAssay.
